Our source for the growth values is PubChem BioAssay (NCI).

The panel holds about 83,000 compounds, 20% with a hit somewhere; the sample as a whole holds those more often.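 Growth was measured after 48 h exposure to one concentration of compound in 96-well plates. Values under 10 count as active.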 A number with no mark means an inactive call. Active and inactive are the calls of the source.

What all share (experiment): NCI-60 one-dose screen, 48 h (100 = growth as untreated, 0 = no growth, -100 = all killed)
In one assay the test system is HCT-15 colon. Conditions: 10 µM unless noted.
For a further assay, the system named is HT29 colon. The note with it: 10 µM unless noted.
In another assay the test system is SNB-75 CNS. The note with it: 10 µM unless noted.
The subject of a further assay is SNB-19 CNS. The note with it: 10 µM unless noted.
Another assay relates to U251 CNS. Conditions: 10 µM unless noted.
The next assay has as its system PC-3 prostate. Conditions: 10 µM unless noted.
The test system of the next assay is SK-MEL-5 melanoma. The note with it: 10 µM unless noted.
Another assay relates to UACC-62 melanoma. Conditions: 10 µM unless noted.
For another assay, the system named is LOX IMVI melanoma. The note with it: 10 µM unless noted.
Another assay concerns SK-MEL-28 melanoma. The note with it: 10 µM unless noted.
The subject of another assay is SK-MEL-2 melanoma. The note with it: 10 µM.
Another assay has as its system EKVX NSCLC. The note with it: 10 µM unless noted.
A further assay deals with SN12C renal. Conditions: 10 µM unless noted.
The test system of a further assay is TK-10 renal. Conditions: 10 µM unless noted.
In another assay the test system is ACHN renal. Conditions: 10 µM unless noted.
The test system of another assay is A498 renal. The note with it: 10 µM unless noted.
Another assay relates to CCRF-CEM leukemia. The note with it: 10 µM unless noted.
In a further assay the test system is MOLT-4 leukemia. Conditions: 10 µM unless noted.
A further assay relates to UO-31 renal. The note with it: 10 µM unless noted.
The next assay deals with CAKI-1 renal. Conditions: 10 µM unless noted.

As for `Clc1nc(Cl)c2ncn(C/C=C\Cn3cnc4c(Cl)nc(Cl)nc43)c2n1`, the growth with HCT-15 colon was -44.7% (active); with HT29 colon it was -65.9% (active); in the assay on SNB-75 CNS, -25.7% (active); in the assay on SNB-19 CNS, 9.97% (active); in the assay with U251 CNS, -56.5% (active); with PC-3 prostate it was -57.6% (active). Besides, the growth in the assay with SK-MEL-5 melanoma was -81.5% (active); in the assay with UACC-62 melanoma, -72.7% (active); with LOX IMVI melanoma, -80.1% (active); with SK-MEL-28 melanoma, -19% (active); in the assay with SK-MEL-2 melanoma it was 23.5%; in the assay on EKVX NSCLC, -68% (active). For the same compound, the growth in the assay with SN12C renal is -11.3% (active); with TK-10 renal it was -45.6% (active); in the assay on ACHN renal, -94.5% (active); in the assay on A498 renal, -18.2% (active); in the assay on CCRF-CEM leukemia, -73.4% (active); in the assay with MOLT-4 leukemia, -55.4% (active).
As to `COc1cc(Nc2ncc(F)c(Nc3ccc4c(n3)N(COP(=O)(O)O)C(=O)C(C)(C)O4)n2)cc(OC)c1OC`, the growth in the assay with HCT-15 colon is 21.4%; in the assay on HT29 colon it was -0.77% (active); in the assay on SNB-75 CNS, -95.5% (active); with SNB-19 CNS it was 31.4%; in the assay with U251 CNS, 29.5%; in the assay with PC-3 prostate, 33.5%. The growth is 43.8% in the assay with SK-MEL-5 melanoma; 18.8% with UACC-62 melanoma; -69% (active) in the assay on LOX IMVI melanoma; 45.6% in the assay with SK-MEL-28 melanoma; 32.7% in the assay with EKVX NSCLC; 22.8% in the assay with SN12C renal. Moreover, the growth in the assay on UO-31 renal is -23.9% (active); in the assay with TK-10 renal it was -43.8% (active); in the assay on ACHN renal, 6.43% (active); with CAKI-1 renal, -54.1% (active); in the assay on A498 renal, -70.9% (active); in the assay on CCRF-CEM leukemia it was 29.9%. In the assay on MOLT-4 leukemia, the growth is 29.6%.
`Cc1ccc(F)c(NC(=O)Nc2ccc(-c3cccc4[nH]nc(N)c34)cc2)c1`: the growth in the assay on HCT-15 colon was 7.06% (active); in the assay with HT29 colon it was 2.74% (active); in the assay with SNB-75 CNS it was 29.8%; with SNB-19 CNS, 27.2%; in the assay on U251 CNS, 12.9%; in the assay with PC-3 prostate, 30.8%. For the same compound, the growth is 34.6% in the assay with SK-MEL-5 melanoma; 37.1% with UACC-62 melanoma; -8.35% (active) in the assay with LOX IMVI melanoma; 36.1% in the assay on SK-MEL-28 melanoma; 21.9% in the assay on EKVX NSCLC; 24.9% with SN12C renal. Moreover, the growth was 17.6% with UO-31 renal; 2.19% (active) in the assay with TK-10 renal; 15.4% in the assay with ACHN renal; 31.8% in the assay with CAKI-1 renal; 30.1% in the assay on A498 renal; 11.4% in the assay on CCRF-CEM leukemia. The growth in the assay with MOLT-4 leukemia was 15.5%.
In the case of `C[C@@]1(C(=O)Nc2ccc(F)nc2)CCCN1c1nc(Nc2cc(C3CC3)[nH]n2)c2cccn2n1`, the growth in the assay on HCT-15 colon is 26.5%; in the assay with HT29 colon, -31.8% (active); in the assay on SNB-75 CNS, -53.2% (active); with SNB-19 CNS it was 55.2%; in the assay on U251 CNS it was 32.3%; in the assay on PC-3 prostate it was 30.8%. Moreover, the growth in the assay on SK-MEL-5 melanoma was 48.1%; in the assay with UACC-62 melanoma, 17.5%; in the assay with LOX IMVI melanoma, -35.5% (active); with SK-MEL-28 melanoma, 43.6%; in the assay on EKVX NSCLC it was 46.2%; in the assay on SN12C renal, 34.6%. Further, the growth in the assay on UO-31 renal is 2.07% (active); with TK-10 renal it was 35.9%; in the assay on ACHN renal it was 25.7%; with CAKI-1 renal it was -17.7% (active); in the assay on A498 renal, -41.7% (active); with CCRF-CEM leukemia, 44%. The growth in the assay on MOLT-4 leukemia was 30.3%.
Regarding `C=CCn1c(=O)c2cnc(Nc3ccc(N4CCN(C)CC4)cc3)nc2n1-c1cccc(C(C)(C)O)n1`, the growth was 4.74% (active) in the assay on HCT-15 colon; -12.4% (active) in the assay on HT29 colon; 3.88% (active) in the assay on SNB-75 CNS; 26.9% in the assay with SNB-19 CNS; 16.7% with U251 CNS; 28.4% in the assay on PC-3 prostate. For the same compound, the growth in the assay on SK-MEL-5 melanoma was 18.2%; in the assay on UACC-62 melanoma it was 42.6%; in the assay on LOX IMVI melanoma it was 5.87% (active); in the assay with SK-MEL-28 melanoma, 64.4%; in the assay with EKVX NSCLC, 22.5%; in the assay on SN12C renal it was 28.4%. The growth in the assay on UO-31 renal was 10.5%; with TK-10 renal it was 13.8%; with ACHN renal, 25.4%; in the assay on CAKI-1 renal, 23.3%; with A498 renal, -26% (active); in the assay on CCRF-CEM leukemia, 8% (active). Further, the growth with MOLT-4 leukemia is 3.84% (active).
Consider `CC(=O)c1c(C)c2cnc(Nc3ccc(N4CCNCC4)cn3)nc2n(C2CCCC2)c1=O`, for which the growth is 22.4% in the assay with HCT-15 colon; -22.8% (active) in the assay with HT29 colon; 54.9% in the assay on SNB-75 CNS; 50.5% in the assay with SNB-19 CNS; 37.8% in the assay on U251 CNS; 32.9% with PC-3 prostate. The growth is 41.1% in the assay with SK-MEL-5 melanoma; 49.9% with UACC-62 melanoma; 17.6% in the assay on LOX IMVI melanoma; 56.4% with SK-MEL-28 melanoma; 58.8% in the assay on EKVX NSCLC; 37.1% in the assay on SN12C renal. Further, the growth in the assay with UO-31 renal is 20.2%; in the assay on TK-10 renal it was 32.4%; in the assay on ACHN renal, 17.1%; in the assay on CAKI-1 renal, 26.3%; in the assay with A498 renal, 31.7%; with CCRF-CEM leukemia, 12.2%. Further, the growth with MOLT-4 leukemia was 11%.
As for `COc1cc2c(c(OC)c1)C1c3ccccc3NC(=O)N1CC2` (centres undefined), the growth with HCT-15 colon is 18%; in the assay with HT29 colon, 6.37% (active); in the assay with SNB-75 CNS, 7.13% (active); in the assay on SNB-19 CNS, 44.7%; in the assay with U251 CNS it was 16.8%; in the assay with PC-3 prostate it was 22.6%. The growth with SK-MEL-5 melanoma is 15.7%; in the assay on UACC-62 melanoma, 15.6%; in the assay on LOX IMVI melanoma, 41.3%; in the assay on SK-MEL-28 melanoma it was 49.8%; in the assay with EKVX NSCLC, 42.1%; in the assay on SN12C renal, 39%. The growth was 36.8% with UO-31 renal; 49.5% in the assay on TK-10 renal; 44.9% with ACHN renal; 34.3% in the assay on CAKI-1 renal; -7.8% (active) in the assay on A498 renal; 10.7% in the assay with CCRF-CEM leukemia. The growth in the assay with MOLT-4 leukemia is 30.6%.
Turning to `Cn1cnc2c(F)c(Nc3ccc(Br)cc3F)c(C(=O)NOCCO)cc21`, the growth in the assay with HCT-15 colon was 62%; in the assay on HT29 colon, 6.34% (active); in the assay with SNB-75 CNS it was 86.1%; in the assay with SNB-19 CNS, 51.3%; in the assay with U251 CNS it was 51.5%; in the assay with PC-3 prostate it was 93%. For the same compound, the growth in the assay with SK-MEL-5 melanoma was 45.5%; with UACC-62 melanoma, -8.58% (active); with LOX IMVI melanoma it was 29.6%; in the assay with SK-MEL-28 melanoma, -3.38% (active); in the assay on EKVX NSCLC, 54%; with SN12C renal it was 56.2%. In addition, the growth with UO-31 renal is 48.8%; in the assay on TK-10 renal, 50.5%; in the assay with ACHN renal it was 57.6%; in the assay with CAKI-1 renal, 45.9%; with A498 renal, -28.4% (active); with CCRF-CEM leukemia, 73.8%.
For `CN(C)C/C=C/C(=O)Nc1cc2c(Nc3ccc(F)c(Cl)c3)ncnc2cc1O[C@H]1CCOC1`, the growth in the assay on HCT-15 colon is -6.21% (active); in the assay on HT29 colon, -2.13% (active); in the assay with SNB-75 CNS, -1.97% (active); in the assay on SNB-19 CNS it was 8.32% (active); with U251 CNS, -3.99% (active); in the assay with PC-3 prostate it was 5.5% (active). For the same compound, the growth in the assay on SK-MEL-5 melanoma is -81.4% (active); in the assay on UACC-62 melanoma, -42.3% (active); with LOX IMVI melanoma it was -73.5% (active); in the assay with SK-MEL-28 melanoma, -57.5% (active); in the assay with EKVX NSCLC it was 4.87% (active); with SN12C renal, 3.6% (active). The growth in the assay with UO-31 renal was 12.2%; in the assay with TK-10 renal, -10.4% (active); in the assay with ACHN renal, -84.9% (active); with CAKI-1 renal, 5.36% (active); in the assay with A498 renal it was -40.4% (active); with CCRF-CEM leukemia, 6.13% (active). Moreover, in the assay with MOLT-4 leukemia, the growth was -13.5% (active).
